Data reported in PMC6451091, “NextPBM: a platform to study cell-specific transcription factor binding and cooperativity”.
In all, about 3,700 sequences were measured (“z-score”: median about 4, highest 2% from about 8.4 on). Many of the other results were omitted from the sample, so the highest values are more common in it than they were.

What was measured:
[1] = target: PU.1 (IVT) (UniProt P17947 1-270); assay: protein-binding microarray (PBM); 20 mM HEPES pH 7.9, 100 mM NaCl, 1 mM DTT, 0.2 mg/mL BSA, 0.02% Triton X-100, 2% milk, 0.4 mg/mL salmon testes DNA; 1 h; temperature not stated; high values mean tight binding; settings: dsDNA, one strand shown
Summary of the method: (§1)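 Full-length untagged PU.1 was made by coupled human in vitro transcription/translation. It was bound for 1 h to custom double-stranded DNA microarrays carrying 20-bp genomic sites and single-nucleotide variants, 10 probes per site (5 per orientation). The binding buffer was HEPES pH 7.9 with 100 mM NaCl, 2% milk and salmon testes DNA. Bound protein was detected with anti-PU.1 and then a fluorescent secondary antibody. Binding is a z-score from scanned fluorescence after linear-regression normalisation.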

[2] = target: PU.1 (IVT) (UniProt P17947 1-270); assay: as above; settings: dsDNA, one strand shown; remark: listed apart in the source
Summary of the method: as §1

Sequence	binding signal [1] [z-score]	binding signal [2] [z-score]
GCCTAGCACAAAAAAGGGAAGTGCAAGATGTGCTAGGTCTTGATTCGCTTGACGCTGCTG	7.79	
GCCTAGCACAAAGAAGGGAAGTGACTTGCGTGCTAGGTCTTGATTCGCTTGACGCTGCTG	3.86	
GCCTAGCACAAAAAGGGGAAGTTGGGGATGTGCTAGGTCTTGATTCGCTTGACGCTGCTG	8.45	
GCCTAGCACAAAAAAGGGAAGTGAAGTACGTGCTAGGTCTTGATTCGCTTGACGCTGCTG	7.2	
GCCTAGCACAAAAAGGGGAAGTCAATTTTGTGCTAGGTCTTGATTCGCTTGACGCTGCTG	8.55	
GCCTAGCACAAAAAGGGGAAGTGACTTTCGTGCTAGGTCTTGATTCGCTTGACGCTGCTG	8.66	
GCCTAGCACAAAAAAAGGAAGTCTGTTTTGTGCTAGGTCTTGATTCGCTTGACGCTGCTG		6.43
GCCTAGCACAAAAAGGGGAAGTACTGCGAGTGCTAGGTCTTGATTCGCTTGACGCTGCTG	8.58	
GCCTAGCACAAAAGGAGGAAGTACTGTGAGTGCTAGGTCTTGATTCGCTTGACGCTGCTG	7.12	
GCCTAGCACAAAAAAGGGAAGTGGATGCTGTGCTAGGTCTTGATTCGCTTGACGCTGCTG	7.67	
GCCTAGCACAAAAAGGGGAAGTCAAATTGGTGCTAGGTCTTGATTCGCTTGACGCTGCTG	8.09	
GCCTAGCACAAAAAGGGGAAGTGATGGCGGTGCTAGGTCTTGATTCGCTTGACGCTGCTG	8.22	
GCCTAGCACTTAAACAGGAAGTGTGTAATGTGCTAGGTCTTGATTCGCTTGACGCTGCTG	5.79	
GCCTAGCACTTAAGGAGGAACTGAAACCAGTGCTAGGTCTTGATTCGCTTGACGCTGCTG		2.65
GCCTAGCACTAAAGGAGGAACTGAAAACAGTGCTAGGTCTTGATTCGCTTGACGCTGCTG		3.62
GCCTAGCACTAAAAGAGGAACTGAAACCAGTGCTAGGTCTTGATTCGCTTGACGCTGCTG	6.72	
GCCTAGCACCTGCAAAGGAAGTCTGGGCCGTGCTAGGTCTTGATTCGCTTGACGCTGCTG		0.767
GCCTAGCACTGGAAGAGGAAGTTGGTTTTGTGCTAGGTCTTGATTCGCTTGACGCTGCTG	7.15	
GCCTAGCACCATTTGTAGAAGTACTGTGCGTGCTAGGTCTTGATTCGCTTGACGCTGCTG		0.808
GCCTAGCACAAAAAGCAGAAGTGTTCTGTGTGCTAGGTCTTGATTCGCTTGACGCTGCTG	6.88	
GCCTAGCACAAAAAGGGGAAGTCTGGACTGTGCTAGGTCTTGATTCGCTTGACGCTGCTG	7.65	

Sequence	binding signal [1] [z-score]	binding signal [2] [z-score]
GCCTAGCACAAAAAGGGGAAGTGCTTTCTGTGCTAGGTCTTGATTCGCTTGACGCTGCTG	8.76	
GCCTAGCACAAAAAGGGGAAGTGTGCTGCGTGCTAGGTCTTGATTCGCTTGACGCTGCTG	8.33	
GCCTAGCACGAAAAGAGGAAGTCAGACTAGTGCTAGGTCTTGATTCGCTTGACGCTGCTG	8.15	
GCCTAGCACGAAATGAGGAAGTGCTAGTGGTGCTAGGTCTTGATTCGCTTGACGCTGCTG	8.07	
GCCTAGCACGAAATGAGGAAGTGGCTGGTGTGCTAGGTCTTGATTCGCTTGACGCTGCTG	7.9	
GCCTAGCACGAAAAGAGGAAGTCAAACTTGTGCTAGGTCTTGATTCGCTTGACGCTGCTG	8.22	
GCCTAGCACGGAAAGAGGAAGTCAAAAATGTGCTAGGTCTTGATTCGCTTGACGCTGCTG	7.85	
GCCTAGCACGAAAAGAGGAAGTCGAATTAGTGCTAGGTCTTGATTCGCTTGACGCTGCTG	8.06	
GCCTAGCACGAAAAGAGGAAGTCAGAAATGTGCTAGGTCTTGATTCGCTTGACGCTGCTG	8.35	
GCCTAGCACGAAAAGAGGAAGTCAAATTTGTGCTAGGTCTTGATTCGCTTGACGCTGCTG	8.44	
GCCTAGCACAGAAAAAGGAAGTGGAATTTGTGCTAGGTCTTGATTCGCTTGACGCTGCTG	6.29	
GCCTAGCACGAAAAGAGGAAGTCAAATTCGTGCTAGGTCTTGATTCGCTTGACGCTGCTG	8.31	
GCCTAGCACGAAAAGAGGAAGTGGAATTTGTGCTAGGTCTTGATTCGCTTGACGCTGCTG	8.92	
GCCTAGCACGAAATGAGGAAGTGAAATTGGTGCTAGGTCTTGATTCGCTTGACGCTGCTG	8.42	
GCCTAGCACAAAAAAAGGAAATGAAAGTAGTGCTAGGTCTTGATTCGCTTGACGCTGCTG	3.32	
GCCTAGCACGTCAAAAAAAGGAAAAAGCCGTGCTAGGTCTTGATTCGCTTGACGCTGCTG		0.885
GCCTAGCACAAGAAGCGGAAGTGAAAGACGTGCTAGGTCTTGATTCGCTTGACGCTGCTG	6.8	
GCCTAGCACAGAAAAAGGAACTGGCTAGAGTGCTAGGTCTTGATTCGCTTGACGCTGCTG		3.75
GCCTAGCACCAAAAGAGGAAGTGAGAAGCGTGCTAGGTCTTGATTCGCTTGACGCTGCTG	8.31	
GCCTAGCACGAAAACAGGAAGTGACTGTTGTGCTAGGTCTTGATTCGCTTGACGCTGCTG	8.08	
GCCTAGCACGAAATGAGGAAGTGTAAACAGTGCTAGGTCTTGATTCGCTTGACGCTGCTG	7.49	

Sequence	binding signal [1] [z-score]	binding signal [2] [z-score]
GCCTAGCACGAAAAGAGGAAGTGAAATTGGTGCTAGGTCTTGATTCGCTTGACGCTGCTG	8.72	
GCCTAGCACGAAATGAGGAAGTACCTAAAGTGCTAGGTCTTGATTCGCTTGACGCTGCTG	8.71	
GCCTAGCACGAAGAGAGGAAGTCAAATTGGTGCTAGGTCTTGATTCGCTTGACGCTGCTG		4.29
GCCTAGCACGAAAAGAGGAAATGAAATTGGTGCTAGGTCTTGATTCGCTTGACGCTGCTG		6.51
GCCTAGCACGAAGAGAGGAAGTGAAATTGGTGCTAGGTCTTGATTCGCTTGACGCTGCTG		5.29
GCCTAGCACGAAATGAGGAAGTTGAGAGCGTGCTAGGTCTTGATTCGCTTGACGCTGCTG	8.36	
GCCTAGCACGAAAAGAGGAAGTCAAATTGGTGCTAGGTCTTGATTCGCTTGACGCTGCTG	8.37	
GCCTAGCACGAAATGAGGAAGTGATTAGGGTGCTAGGTCTTGATTCGCTTGACGCTGCTG	8.13	
GCCTAGCACGAAAAGAGGAAATGAGAGAGGTGCTAGGTCTTGATTCGCTTGACGCTGCTG		5.36
GCCTAGCACGAAATGAGGAAGTTGGTGCTGTGCTAGGTCTTGATTCGCTTGACGCTGCTG	8.11	
GCCTAGCACGAAAAAAGGAAGTCAAATTGGTGCTAGGTCTTGATTCGCTTGACGCTGCTG		5.97
GCCTAGCACGAAATAGGGAAGTGTGAGTTGTGCTAGGTCTTGATTCGCTTGACGCTGCTG	6.74	
GCCTAGCACTGAGAGGGGAAGTGGCAGCTGTGCTAGGTCTTGATTCGCTTGACGCTGCTG		4.01
GCCTAGCACTGGAGGAGGAACTGAAATACGTGCTAGGTCTTGATTCGCTTGACGCTGCTG	2.94	
GCCTAGCACTGAAAGGGGAAGTCAGATAGGTGCTAGGTCTTGATTCGCTTGACGCTGCTG		6.45
GCCTAGCACCAAATGAGGAACTGATGCGAGTGCTAGGTCTTGATTCGCTTGACGCTGCTG	6.15	
GCCTAGCACCAAAGGAGGAACTGAAACCAGTGCTAGGTCTTGATTCGCTTGACGCTGCTG		3.2
GCCTAGCACTGAAAGGGGAAGTGGGTGCCGTGCTAGGTCTTGATTCGCTTGACGCTGCTG		6.37
GCCTAGCACCGAAAGGGGAAGTGCTAAGCGTGCTAGGTCTTGATTCGCTTGACGCTGCTG	6.82	
GCCTAGCACGAAAAGAGGAAGTCAATTTGGTGCTAGGTCTTGATTCGCTTGACGCTGCTG	8.54	
GCCTAGCACGAAAAGAGGAAGTCAAACTGGTGCTAGGTCTTGATTCGCTTGACGCTGCTG	7.89	

Sequence	binding signal [1] [z-score]	binding signal [2] [z-score]
GCCTAGCACGGAAAGAGGAAGTCAAATTGGTGCTAGGTCTTGATTCGCTTGACGCTGCTG	7.8	
GCCTAGCACTACCCTTTAAAAATAGTTCAGTGCTAGGTCTTGATTCGCTTGACGCTGCTG		0.827
GCCTAGCACAGAGAGAGGAAGTGATTACAGTGCTAGGTCTTGATTCGCTTGACGCTGCTG	4.98	
GCCTAGCACTTCAGGGGGAAGTACTGTGTGTGCTAGGTCTTGATTCGCTTGACGCTGCTG		3.94
GCCTAGCACCACAAGAGGAAGTCCCACAAGTGCTAGGTCTTGATTCGCTTGACGCTGCTG		3.93
GCCTAGCACTCCAGGAGGAACTACTGTGTGTGCTAGGTCTTGATTCGCTTGACGCTGCTG	2.59	
GCCTAGCACACAGAGAGGAAGTAGATAAAGTGCTAGGTCTTGATTCGCTTGACGCTGCTG		4.75
GCCTAGCACAGAAAGGGGAAGTGACTTGCGTGCTAGGTCTTGATTCGCTTGACGCTGCTG	8.13	
GCCTAGCACAGAGAGGGGAAGTGACTTGCGTGCTAGGTCTTGATTCGCTTGACGCTGCTG	4.95	
GCCTAGCACAGAAAGAGGAACTGAAAAGTGTGCTAGGTCTTGATTCGCTTGACGCTGCTG	6.62	
GCCTAGCACAGAAAGAGGAAGTGTAAAAAGTGCTAGGTCTTGATTCGCTTGACGCTGCTG	8.57	
GCCTAGCACAGAGAGAGGAAGTGAAAGTAGTGCTAGGTCTTGATTCGCTTGACGCTGCTG		4.81
GCCTAGCACAGAAAGAGGAAGTTGGCTCTGTGCTAGGTCTTGATTCGCTTGACGCTGCTG	8.56	
GCCTAGCACAGAGAGAGGAAGTGAGCTCTGTGCTAGGTCTTGATTCGCTTGACGCTGCTG		4.31
GCCTAGCACAGAAAGAGGAAGTGACTTGCGTGCTAGGTCTTGATTCGCTTGACGCTGCTG	8.54	
GCCTAGCACAGAAAGAGGAAGTCCTCTCTGTGCTAGGTCTTGATTCGCTTGACGCTGCTG	8.3	
GCCTAGCACAGAAAGAGGAAGTAGATATTGTGCTAGGTCTTGATTCGCTTGACGCTGCTG	8.76	
GCCTAGCACAGGAAGAGGAAGAGGAAGAAGTGCTAGGTCTTGATTCGCTTGACGCTGCTG		4.95
